The nature of test [1]: yeast TOR pathway RPL19A-GFP modulators, primary screen, cell-based, S. cerevisiae, multiplex flow cytometry (AID 1862; in the data active means percent of DMSO control GFP below about 86%;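 further: lower values mimic rapamycin by blocking the RPL19A rise seen in DMSO cells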). The note with it: S. cerevisiae RPL19A-GFP strain, flow cytometry fluorescence, 3 h; at 10 µM; stronger effect = lower value. In general terms: In flow cytometry, cells or beads pass a laser one at a time.
Test [2] in a line: modulators of MEP2-GFP levels in yeast, primary screen, S. cerevisiae, multiplex flow cytometry (AID 1867;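 active means GFP response, as percent of the DMSO control, above the screen-wide mean plus 3 SD, about 139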;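 further: median GFP channel fluorescence of barcode-gated MEP2-GFP cells measured by flow cytometry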). As to conditions: S. cerevisiae MEP2-GFP strain, 3 h, at 10 µM, stronger effect = higher value, 100% means same as DMSO wells.
A short description of test [3]: modulators of CIT2-GFP expression in yeast, primary screen, S. cerevisiae, GFP fusion, multiplex flow cytometry (AID 1870;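 active means percent response above a set limit, the screen-wide mean plus 3 SD, cut at about 130% in these data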;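 further: barcoded CIT2-GFP strain pooled with four other GFP strains with rapamycin as positive control; median GFP fluorescence per well over plate mean of DMSO wells so 100% = DMSO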). The note with it: 3 h, at 10 µM, stronger effect = higher value.
Test [4] in a line: modulators of LAP4-GFP expression in yeast, primary screen, S. cerevisiae, multiplex flow cytometry (AID 1873;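 active means GFP signal, as percent of the solvent control, above the screen mean plus 3 SD, about 149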). As to conditions: 3 h, at 10 µM, stronger effect = higher value.
The nature of test [5]: modulators of AGP1-GFP expression in yeast TOR pathway, primary screen, cell-based, multiplex flow cytometry, S. cerevisiae (AID 1887;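 active means GFP signal above the screen-wide mean plus 3 SD, that is over about 124.5% of the solvent control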;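 further: AGP1-GFP fusion strain of S. cerevisiae within a five-strain barcoded multiplex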). As to conditions: 3 h, at 10 µM, stronger effect = higher value.
Test [6] can be described thus: inhibitors of CD8+ T cell-vesicle binding, pilot screen, LFA-1/ICAM-1 modulator project, MLPCN validation set, flow cytometry (AID 2523;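 active means response below a set limit, under 55% cells CD8-positive and vesicle-bound, and CD8 cells' 90th-percentile brightness under 279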;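 on vesicle binding response: mean PE anti-B7-1 fluorescence of CD8+ cells relative to row control; 100% = QL9-loaded vesicles with DMSO vehicle in the same plate row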). The note with it: 2C mouse CD8+ T cells, at 7 µM, stronger effect = lower value; double positive events: measured here: CD8+/vesicle+ event percentage.
The target in test [7] is Integrin beta-1 (Homo sapiens) + Integrin alpha-4 (Homo sapiens) (UniProt P13612+P05556). As to the kind of experiment: inhibition of HUTS-21 binding to VLA-4, pilot screen, VLA-4 allosteric modulator project, U937 cells, HUTS-21 mAb, flow cytometry, validation set (AID 2674;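 active means inhibition above 50%, about 3 SD of the validation set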;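 further: antibody binding induced by the VLA-4 ligand LDV present at three times its Kd; 0% = LDV ligand with antibody and no compound and 100% = antibody without LDV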). As to conditions: HUTS-21 LIBS mAb binding, at 6.7 µM, stronger effect = higher value, binding induced by LDV ligand.
Integrin beta-1 (Homo sapiens) + Integrin alpha-4 (Homo sapiens), sequence (P05556 whole entry, looked up): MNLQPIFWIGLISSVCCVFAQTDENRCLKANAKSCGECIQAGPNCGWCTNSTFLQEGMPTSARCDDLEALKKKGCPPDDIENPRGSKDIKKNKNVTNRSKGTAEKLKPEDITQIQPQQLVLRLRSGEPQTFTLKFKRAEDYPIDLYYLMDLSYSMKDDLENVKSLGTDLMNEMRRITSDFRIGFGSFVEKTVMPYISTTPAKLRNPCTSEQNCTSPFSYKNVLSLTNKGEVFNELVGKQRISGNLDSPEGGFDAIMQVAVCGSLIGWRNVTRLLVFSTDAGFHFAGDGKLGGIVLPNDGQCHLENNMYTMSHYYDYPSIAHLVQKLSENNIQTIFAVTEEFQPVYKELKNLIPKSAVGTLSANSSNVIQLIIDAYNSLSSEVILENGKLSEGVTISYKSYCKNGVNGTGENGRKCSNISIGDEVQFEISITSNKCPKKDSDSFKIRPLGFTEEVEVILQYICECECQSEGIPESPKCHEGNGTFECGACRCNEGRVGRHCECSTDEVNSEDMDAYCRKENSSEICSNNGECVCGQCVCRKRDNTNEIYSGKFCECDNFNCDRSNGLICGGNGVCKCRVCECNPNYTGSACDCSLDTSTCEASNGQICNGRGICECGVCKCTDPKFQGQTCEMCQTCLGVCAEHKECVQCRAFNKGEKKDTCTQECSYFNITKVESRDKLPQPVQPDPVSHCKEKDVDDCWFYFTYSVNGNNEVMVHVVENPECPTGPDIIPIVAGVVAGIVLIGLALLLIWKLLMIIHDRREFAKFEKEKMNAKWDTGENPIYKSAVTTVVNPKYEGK
Integrin beta-1 (Homo sapiens) + Integrin alpha-4 (Homo sapiens), sequence (P13612 whole entry, looked up): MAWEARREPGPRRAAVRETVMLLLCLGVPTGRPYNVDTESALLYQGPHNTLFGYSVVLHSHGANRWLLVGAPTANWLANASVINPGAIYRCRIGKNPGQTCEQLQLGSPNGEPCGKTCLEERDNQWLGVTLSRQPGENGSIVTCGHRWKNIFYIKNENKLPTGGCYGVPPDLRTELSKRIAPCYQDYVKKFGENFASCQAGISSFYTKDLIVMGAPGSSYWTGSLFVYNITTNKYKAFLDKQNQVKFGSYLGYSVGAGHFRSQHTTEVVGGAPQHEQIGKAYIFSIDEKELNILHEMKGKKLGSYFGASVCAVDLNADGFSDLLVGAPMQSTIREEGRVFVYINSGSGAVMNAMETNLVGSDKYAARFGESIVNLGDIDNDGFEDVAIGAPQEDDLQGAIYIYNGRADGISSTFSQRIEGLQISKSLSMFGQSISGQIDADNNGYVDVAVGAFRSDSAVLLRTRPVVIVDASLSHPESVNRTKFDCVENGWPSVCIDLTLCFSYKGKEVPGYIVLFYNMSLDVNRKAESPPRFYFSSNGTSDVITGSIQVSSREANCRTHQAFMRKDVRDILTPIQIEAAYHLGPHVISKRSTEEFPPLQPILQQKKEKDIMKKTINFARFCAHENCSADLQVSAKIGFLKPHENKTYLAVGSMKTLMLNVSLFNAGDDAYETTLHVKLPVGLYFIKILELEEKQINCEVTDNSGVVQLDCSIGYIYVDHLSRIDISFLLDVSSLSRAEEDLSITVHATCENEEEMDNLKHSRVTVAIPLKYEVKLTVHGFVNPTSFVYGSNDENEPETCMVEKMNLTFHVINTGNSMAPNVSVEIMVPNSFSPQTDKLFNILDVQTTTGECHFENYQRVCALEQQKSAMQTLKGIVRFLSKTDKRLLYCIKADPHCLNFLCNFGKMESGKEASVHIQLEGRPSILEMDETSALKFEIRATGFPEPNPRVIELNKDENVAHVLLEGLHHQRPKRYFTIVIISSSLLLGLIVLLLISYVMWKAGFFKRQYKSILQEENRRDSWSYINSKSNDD

A short description of test [8]: superoxide lowering in aged yeast cells, pilot screen, validation compound set (AID 2706;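 active means superoxide response below 65% of plate, a cut near 3 SD across the whole screen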;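 further: yeast exposed to compound for one week at 30 degrees C before staining; 100% = mean of all compound wells on the same plate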). As to conditions: S. cerevisiae aging, superoxide DHE fluorescence; at 10 µM; stronger effect = lower value.
Test [9] has as its target Beta-adrenergic receptor kinase 1 (Homo sapiens) (UniProt P25098). Briefly: GRK2 binders displacing RNA aptamer, biochemical, validation, human GRK2, bead flow cytometry (AID 488806;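 active means aptamer binding inhibition above 30%, about 3 SD of noise from non-fluorescent compounds; inactive means inhibition at or below 30%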). The note with it: bead-bound GRK2, FAM-aptamer displacement, at 10 µM, stronger effect = higher value.
Test [10] addresses Beta-2 adrenergic receptor (Homo sapiens) (UniProt P07550). As to the kind of experiment: beta2AR agonists driving receptor internalization, pilot screen, cell-based, FAP fluorogen, flow cytometry, validation set (AID 504459).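 Further: agonist-driven loss of surface beta2AR via internalization measured by FAP dye flow cytometry.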 As to conditions: Am2.2-beta2AR cells, FAP surface receptor flow cytometry; at 10 µM; stronger effect = higher value.
The target in test [11] is AP-2 complex subunit beta (Homo sapiens) (UniProt P63010). Briefly: inhibitors of arrestin peptide binding to AP2, pilot screen, biochemical, validation set, GST-AP2 beads, flow cytometry (AID 504541;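 active means inhibition above 54%, about 3 SD of non-fluorescent compounds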;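 further: AP2 carries R879A mutation and is captured from E. coli lysate; bead-bound FITC arrestin peptide fluorescence measuring arrestin peptide binding to AP2; 0% = DMSO wells and 100% = excess unlabeled arrestin peptide control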). The note with it: FITC arrestin peptide, at 10 µM, stronger effect = higher value, AP2 beta2 appendage fragment, R879A mutant.
AP-2 complex subunit beta (Homo sapiens), sequence (P63010 whole entry, looked up, the tested form may be a part, one chain of several): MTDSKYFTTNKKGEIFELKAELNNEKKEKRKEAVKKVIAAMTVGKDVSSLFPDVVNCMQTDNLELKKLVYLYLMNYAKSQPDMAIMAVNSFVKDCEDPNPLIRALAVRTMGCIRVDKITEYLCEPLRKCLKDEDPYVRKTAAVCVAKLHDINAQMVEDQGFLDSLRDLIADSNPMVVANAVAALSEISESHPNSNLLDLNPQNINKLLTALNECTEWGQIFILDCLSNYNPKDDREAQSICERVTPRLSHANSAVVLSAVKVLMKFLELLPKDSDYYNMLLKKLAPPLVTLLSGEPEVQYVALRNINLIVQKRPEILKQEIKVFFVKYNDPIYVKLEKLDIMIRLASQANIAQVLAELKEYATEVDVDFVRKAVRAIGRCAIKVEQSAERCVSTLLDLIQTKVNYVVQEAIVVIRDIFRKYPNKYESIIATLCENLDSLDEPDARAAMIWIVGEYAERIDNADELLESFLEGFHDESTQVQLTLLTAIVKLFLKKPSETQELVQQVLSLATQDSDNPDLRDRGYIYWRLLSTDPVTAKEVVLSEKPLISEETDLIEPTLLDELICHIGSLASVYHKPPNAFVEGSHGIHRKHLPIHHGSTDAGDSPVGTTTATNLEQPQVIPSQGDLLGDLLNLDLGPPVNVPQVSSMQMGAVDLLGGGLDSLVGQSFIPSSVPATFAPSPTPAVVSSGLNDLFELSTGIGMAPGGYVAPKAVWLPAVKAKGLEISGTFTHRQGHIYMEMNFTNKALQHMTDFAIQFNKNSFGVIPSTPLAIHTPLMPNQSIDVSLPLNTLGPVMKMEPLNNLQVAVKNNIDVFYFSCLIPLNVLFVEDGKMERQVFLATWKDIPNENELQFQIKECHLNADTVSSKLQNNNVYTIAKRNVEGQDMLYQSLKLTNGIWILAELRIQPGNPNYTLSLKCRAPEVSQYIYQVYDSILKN
Test [12] is described as follows: yeast V-ATPase proton transport modulators, S. cerevisiae, pHLuorin, HTS validation (AID 504600; in the data active means response above about 15%;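 further: plate controls were DMSO for no effect and reference compound for full effect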). As to conditions: S. cerevisiae pHLuorin cytosolic pH, at 10 µM, stronger effect = higher value.
Test [13] relates to anti-desmoglein-3 scFv antibody binding to human DSG3. Briefly: inhibitors of anti-DSG3 scFv binding to DSG3, pilot screen, biochemical, validation compound set, bead-based, flow cytometry (AID 588368;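 active means binding below the plate cutoff, the plate median minus 3 SD, with a reading above zero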;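 further: signal is the median channel fluorescence of bead-bound GFP antibody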). The note with it: Protein G beads, DSG3-Fc, scFv-GFP binding, at 10 µM, stronger effect = lower value.
Test [14] is described as follows: inhibitors of fungal efflux pumps CDR1, CDR2, MDR1, pilot screen, validation compound set, multiplex, phenotypic (AID 588506;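 active means efflux inhibition above 0.42, the validation set average plus 4 SD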;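 further: Nile Red retained in cells so higher fluorescence means more efflux inhibition; 0 = negative control wells and 1 = enniatin B 25 µM full block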). The note with it: S. cerevisiae pump-expressing triplex, Nile Red efflux flow cytometry; at 10 µM; stronger effect = higher value; the pumps come from Candida albicans.
Test [15] has as its target ATP-binding cassette sub-family B member 6 (Homo sapiens) (UniProt Q9NP58). As to the kind of experiment: ABCB6 transporter inhibitors, pilot screen, K562-ABCB6 cells, flow cytometry, validation set (AID 588550;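 active means inhibition above the screen-wide mean plus 3 SD, about 51%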;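 further: 0% = DMSO wells and 100% = benzethonium chloride 70 µM positive control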). The note with it: K562-ABCB6 porphyrin accumulation, 1 h, at 10 µM, stronger effect = higher value.
A short description of test [16]: promoters of myeloid differentiation in arrested cells, primary screen, cell-based, GFP/MAC1 double positive, flow cytometry, validation set (AID 588685;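 active means differentiation response of at least 50%, scaled between solvent and reference control, from cells with both markers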;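 further: compound exposure lasts four days before antibody staining and flow analysis; 0% = DMSO wells and 100% = 5 µM fulvestrant positive control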). As to conditions: ER-HoxA9 marrow cells, stronger effect = higher value, normalized: vehicle 0, fulvestrant 100.

Records with an inconclusive call do not appear. The source made the active and inactive calls.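 How the source made its calls, unless noted: active means percent response above 42, roughly 3 SD of non-fluorescent test compounds; inactive means the rest.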

ATP-binding cassette sub-family B member 6 (Homo sapiens), sequence (Q9NP58 whole entry, looked up): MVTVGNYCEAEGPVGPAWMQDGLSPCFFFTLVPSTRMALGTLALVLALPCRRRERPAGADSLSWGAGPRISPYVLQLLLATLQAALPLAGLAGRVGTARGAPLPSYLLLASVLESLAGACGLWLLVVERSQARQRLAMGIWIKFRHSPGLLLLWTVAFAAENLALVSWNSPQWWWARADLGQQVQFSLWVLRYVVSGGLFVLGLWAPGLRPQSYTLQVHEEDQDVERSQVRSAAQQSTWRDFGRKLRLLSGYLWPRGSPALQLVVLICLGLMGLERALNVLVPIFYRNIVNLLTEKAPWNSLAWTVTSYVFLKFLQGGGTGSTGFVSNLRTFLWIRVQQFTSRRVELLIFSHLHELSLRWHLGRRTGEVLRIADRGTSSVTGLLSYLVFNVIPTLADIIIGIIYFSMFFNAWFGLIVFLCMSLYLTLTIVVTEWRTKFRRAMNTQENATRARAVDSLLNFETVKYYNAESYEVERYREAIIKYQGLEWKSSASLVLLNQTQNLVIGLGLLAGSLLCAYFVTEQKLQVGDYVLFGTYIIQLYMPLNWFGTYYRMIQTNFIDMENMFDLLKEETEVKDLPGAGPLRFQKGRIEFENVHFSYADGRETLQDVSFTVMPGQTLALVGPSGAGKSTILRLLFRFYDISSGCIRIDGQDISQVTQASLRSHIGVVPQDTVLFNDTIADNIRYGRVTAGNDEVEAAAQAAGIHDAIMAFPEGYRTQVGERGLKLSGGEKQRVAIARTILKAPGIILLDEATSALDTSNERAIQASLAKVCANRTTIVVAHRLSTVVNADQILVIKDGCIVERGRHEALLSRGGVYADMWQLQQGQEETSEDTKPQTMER
Beta-2 adrenergic receptor (Homo sapiens), sequence (P07550 whole entry, looked up): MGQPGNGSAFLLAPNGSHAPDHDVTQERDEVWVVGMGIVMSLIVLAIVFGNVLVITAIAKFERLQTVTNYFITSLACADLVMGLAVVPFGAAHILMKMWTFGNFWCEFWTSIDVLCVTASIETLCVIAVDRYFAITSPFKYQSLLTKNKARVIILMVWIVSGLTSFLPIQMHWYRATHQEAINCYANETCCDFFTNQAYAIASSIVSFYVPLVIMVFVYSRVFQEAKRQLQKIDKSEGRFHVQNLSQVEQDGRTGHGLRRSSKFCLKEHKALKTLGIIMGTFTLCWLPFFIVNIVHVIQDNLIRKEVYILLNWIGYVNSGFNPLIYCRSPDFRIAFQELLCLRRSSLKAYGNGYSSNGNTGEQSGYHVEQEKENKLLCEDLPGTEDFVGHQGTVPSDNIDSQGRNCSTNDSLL
Beta-adrenergic receptor kinase 1 (Homo sapiens), sequence (P25098 whole entry, looked up): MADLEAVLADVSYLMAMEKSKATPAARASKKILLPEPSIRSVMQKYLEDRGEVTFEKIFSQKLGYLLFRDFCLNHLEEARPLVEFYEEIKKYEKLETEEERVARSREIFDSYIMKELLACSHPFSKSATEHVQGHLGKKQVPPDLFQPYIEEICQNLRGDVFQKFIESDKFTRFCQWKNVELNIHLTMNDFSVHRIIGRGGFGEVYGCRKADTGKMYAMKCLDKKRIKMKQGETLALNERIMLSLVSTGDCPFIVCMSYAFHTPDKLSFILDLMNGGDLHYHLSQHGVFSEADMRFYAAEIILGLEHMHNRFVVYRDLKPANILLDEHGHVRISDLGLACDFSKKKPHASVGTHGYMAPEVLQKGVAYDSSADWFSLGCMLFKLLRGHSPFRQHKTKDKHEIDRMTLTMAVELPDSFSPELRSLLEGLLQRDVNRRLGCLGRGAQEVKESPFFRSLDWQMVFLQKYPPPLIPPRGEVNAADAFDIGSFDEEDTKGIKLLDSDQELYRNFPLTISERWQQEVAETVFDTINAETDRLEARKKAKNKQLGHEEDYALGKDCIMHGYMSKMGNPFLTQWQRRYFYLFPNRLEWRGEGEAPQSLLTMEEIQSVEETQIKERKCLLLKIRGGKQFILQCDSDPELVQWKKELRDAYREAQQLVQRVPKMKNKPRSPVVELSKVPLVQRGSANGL

One may read the inhibition as the drop in the measured response relative to a control, in per cent. With `N/C(Cc1ccc(Cl)cc1Cl)=N\OC(=O)c1ccc(Br)o1`, the percent of DMSO control GFP in [1] was 93.5% (inactive). For the same molecule, the figures for the GFP response vs DMSO in test [2] and in [4] were 128% (inactive) and 167% (active), respectively. Moreover, the percent response of DMSO control in test [3] is 106% (inactive). Also, the GFP response, % of DMSO in test [5] was 43.5% (inactive). In addition, the double positive events in test [6] stood at 52.1%. The vesicle binding response in test [6] was 224% (inactive). Also, the results for the inhibition in test [7], in test [11] and in test [15] were -11.3% (inactive), -11% (inactive) and 2% (inactive), respectively. For the same molecule, the superoxide response (% of plate) in [8] is 124% (inactive). The aptamer binding inhibition in [9] was -2% (inactive). Further, the response in test [10] was 6.81% (inactive); in [12], 3.34% (inactive). Also, the binding (% of control) in [13] was 105% (inactive). Further, the efflux inhibition (fraction of control) in [14] was -0.39 (inactive). For the same molecule, the differentiation response in test [16] was 2.4% (inactive).

With `O=C(CS(=O)(=O)c1ccccc1)c1ccc2c(c1)OCCO2`, the percent of DMSO control GFP in [1] is 99.7% (inactive). In addition, the GFP response vs DMSO was 103% (inactive) in test [2] and 112% (inactive) in [4]. Further, in [3], the percent response of DMSO control was 100% (inactive). Moreover, the GFP response, % of DMSO in test [5] is 113% (inactive). In [6], this molecule came in with a double positive events of 57.1%. The vesicle binding response in [6] was 194% (inactive). Further, the inhibition was -9.63% (inactive) in test [7], -15.5% (inactive) in test [11] and 5% (inactive) in [15]. Also, the superoxide response (% of plate) in test [8] was 98.2% (inactive). In addition, the aptamer binding inhibition in [9] is 4% (inactive). Further, the response was -29.9% (inactive) in test [10] and -0.24% (inactive) in [12]. In addition, the binding (% of control) in test [13] is 103% (inactive). Also, the efflux inhibition (fraction of control) in [14] is 0.12 (inactive). The differentiation response in test [16] was -1.05% (inactive).

For the molecule `O=C(O)CCn1cnc2ccccc2c1=O`, the percent of DMSO control GFP in test [1] was 97.8% (inactive). Further, the GFP response vs DMSO in [2] is 113% (inactive); in test [4] it was 111% (inactive). Moreover, the percent response of DMSO control in test [3] is 93.9% (inactive). Also, the GFP response, % of DMSO in test [5] is 97.4% (inactive). This molecule had a double positive events in test [6] of 58.8%. For the same molecule, the vesicle binding response in test [6] was 172% (inactive). Further, the inhibition in test [7] is 9.13% (inactive); in [11] it was -3.21% (inactive); in test [15], 7% (inactive). Also, the superoxide response (% of plate) in test [8] was 101% (inactive). Moreover, the aptamer binding inhibition in test [9] was 4% (inactive). The results for the response in test [10] and in test [12] were -1.18% (inactive) and 5.74% (inactive), respectively. Moreover, the binding (% of control) in test [13] is 101% (inactive). Further, the efflux inhibition (fraction of control) in test [14] is -0.28 (inactive). For the same molecule, the differentiation response in [16] was -8.8% (inactive).

For `CC(NC(=O)OCc1ccccc1)C(=O)N1CC(O)CC1C(=O)O` (stereo not drawn), the percent of DMSO control GFP in test [1] was 103% (inactive). The GFP response vs DMSO was 112% (inactive) in test [2] and 105% (inactive) in [4]. Further, in [3], the percent response of DMSO control was 90.1% (inactive). The GFP response, % of DMSO in test [5] was 103% (inactive). For the same molecule, the double positive events in test [6] turned out to be 62.9%. In [6], the vesicle binding response was 182% (inactive). For the same molecule, the figures for the inhibition in test [7], in test [11] and in test [15] were 6.4% (inactive), 31.1% (inactive) and 4% (inactive), respectively. For the same molecule, the superoxide response (% of plate) in test [8] is 97.5% (inactive). Moreover, in [9], the aptamer binding inhibition was 3% (inactive). Besides, the response in test [10] was 9.77% (inactive); in test [12], -4.2% (inactive). In addition, the binding (% of control) in [13] is 99.5% (inactive). Also, the efflux inhibition (fraction of control) in [14] was 0.8 (active). Also, in test [16], the differentiation response is 29.6% (inactive).

These data come from PubChem BioAssay.
